# PubChem BioAssay AID1851 (National Center for Advancing Translational Sciences (NCATS), 2009)
# About 4,000 (25%) of roughly 16,000 compounds were called active. Inconclusive results (about 26%) are left out. Only a sample is shown. Values without a mark were called inactive. Calls come from the whole dose curve; as a rule, active = well fitted curve in the direction sought with a large enough effect; inconclusive = small, poorly fitted or top-dose-only effect, or effect the other way; inactive = no such curve, though single readings can be large or run the other way.
# Biological target: Cytochrome P450 2C9 (Homo sapiens) (UniProt P11712)
# Experiment: Cytochrome panel assay with activity outcomes
# Conditions: recombinant CYP, pro-luciferin dealkylation, luminescence, p450-cyp2c9; series mostly up to 57.1 µM
# % is set by controls: 0 for no effect and ±100 for the full control effect.
# Sequence of Cytochrome P450 2C9 (Homo sapiens) (P11712 whole entry, looked up): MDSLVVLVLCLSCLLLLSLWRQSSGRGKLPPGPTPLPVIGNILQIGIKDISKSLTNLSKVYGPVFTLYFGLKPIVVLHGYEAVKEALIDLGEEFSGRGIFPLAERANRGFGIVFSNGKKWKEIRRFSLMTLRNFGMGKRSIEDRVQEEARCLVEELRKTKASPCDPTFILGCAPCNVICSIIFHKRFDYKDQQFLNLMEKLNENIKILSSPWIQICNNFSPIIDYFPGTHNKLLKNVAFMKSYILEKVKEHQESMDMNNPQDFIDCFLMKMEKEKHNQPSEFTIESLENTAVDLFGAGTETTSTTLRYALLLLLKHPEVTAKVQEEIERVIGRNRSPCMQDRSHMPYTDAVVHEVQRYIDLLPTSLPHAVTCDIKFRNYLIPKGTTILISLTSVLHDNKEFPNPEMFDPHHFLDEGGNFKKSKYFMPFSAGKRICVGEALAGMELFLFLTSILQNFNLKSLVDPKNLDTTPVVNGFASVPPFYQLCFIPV
SMILES,AC50,"activity, negative = inhibition"
Cc1nc(SCC(=O)Nc2c(C)nn(C)c2C)c2cnn(-c3ccccc3)c2n1,2.51 µM (active),
O=C1C(Cc2ccccc2)SC(=Nc2ccccc2)N1c1ccccc1 (stereo not given),15.8 µM (active),
CN1CCN(c2ncnc3ccc(-c4cccc(NS(C)(=O)=O)c4)cc23)CC1,,22.3% [at 2.29 µM]
Cc1cccn2c(/C=N/OCc3cccc(F)c3)c(-c3ccc(Cl)cc3)nc12,6.31 µM (active),
CCN1C(=O)[C@H]2[C@H]3[C@H](O)[C@H](O)C/C(=N/OC[C@@H](O)COCc4ccco4)[C@H]3CC[C@@H]2C1=O,,1.57% [at 11.4 µM]
CCC(=O)Nc1ccc(/C(C)=N\NS(=O)(=O)c2ccc(C)cc2)cc1,2.24 µM (active),
C[C@@H]1/C=C\CC(=O)OC[C@H]2O[C@@H](C=C[C@@H]2O)[C@H](C)/C=C\CC(=O)OC1,,-2.72% [at 11.4 µM]
CN(C)CC(C)(C)CN1c2ccccc2Sc2ccccc21,,-2.35% [at 11.4 µM]
Cc1ccc(Cl)cc1-n1c(=O)cc(N2CC(C)OC(C)C2)[nH]c1=O (stereo not given),inactive,
CC(C)c1ccc(NC(=O)N(CCc2nc3ccccc3[nH]2)C2CCCC2)cc1,7.94 µM (active),
Oc1cccc2ccc(SSc3ccc4cccc(O)c4n3)nc12,1.58 µM (active),
COc1ccc(S(=O)(=O)N2CCN(CC(=O)Nc3cc(OC)cc(OC)c3)CC2)cc1,inactive,
C[C@@H](c1ccccc1)N1C(=O)[C@H]2[C@H]3[C@H](O)[C@H](O)C/C(=N/OC[C@@H](O)COCc4ccco4)[C@H]3CC[C@@H]2C1=O,,10.7% [at 11.4 µM]
COc1ccc(CNc2ccnc(-c3cccnc3)n2)c(OC)c1,,8.69% [at 2.29 µM]
C=CCNC(=O)c1ccc(-c2nc(-c3ccc(Cl)c(Cl)c3)cs2)cc1,inactive,
C[C@H]1NC(=O)NC1=O,inactive,
CCOC(=O)c1c(NC(=S)NC(=O)c2cnn(CC)c2)sc2c1CCC(C)C2 (stereo not given),5.01 µM (active),
O=C(O)c1nc(-c2ccccc2)[nH]c1C(=O)O,,-21.7% [at 11.4 µM]
COc1ccccc1N1CCN(CCCCNC(=O)c2ccc3ccccc3c2)CC1,inactive,
CCNc1ncc2nc(-c3ccccc3)c(=O)n(Cc3cccs3)c2n1,inactive,
O=C(Nc1cccc(F)c1)N1CCC2(CC1)CCN(C(=O)c1cnccn1)CC2,inactive,
COC(=O)c1cc(NS(=O)(=O)c2ccc(N3CCCCCC3)c([N+](=O)[O-])c2)cc(C(=O)OC)c1,2.24 µM (active),
C=CCn1c(SCC(=O)N2CCc3ccccc3C2)nc2ccccc2c1=O,0.2 µM (active),

SMILES,AC50,"activity, negative = inhibition"
COC(=O)C/C=C\[C@@H](C)[C@@H](/C=N\OC[C@@H](O)[C@H]1O[C@H]2OC(C)(C)O[C@H]2[C@@H]1O)NS(=O)(=O)c1ccc(C)cc1,,2.11% [at 11.4 µM]
C[C@@](N)(Cc1ccc(O)cc1)C(=O)O,inactive,
CCc1ccc(NC(=O)CS(=O)CC(=O)NCCCc2ccccc2)cc1 (stereo not given),0.794 µM (active),
COc1ccc(CNC(=O)C2CSC(=O)C2)cc1 (stereo not given),inactive,
C/C(CCN1CCCc2nc(C)c(C)cc21)=N\OC[C@@H](O)[C@@H]1O[C@@H]2OC(C)(C)O[C@@H]2[C@H]1O,,2.31% [at 11.4 µM]
O=C(Nc1c(C(=O)N2CCOCC2)cnn1-c1ccccc1)c1ccco1,inactive,
c1ccc2c(NC3CC3)nc(-c3ccoc3)nc2c1,,-17.7% [at 2.29 µM]
CN(C)CC[C@@H](c1ccccc1)c1ccccn1,inactive,
C/C(CCN1CCc2nc(-c3ccccc3)c(-c3ccccc3)cc2C1)=N\O[C@@H](C)CN1CCCCc2nc(C)c(C)cc21,,2.2% [at 11.4 µM]
Cc1ccc(C(=O)N/N=C\c2ccc[nH]2)cc1[N+](=O)[O-],inactive,
O=c1c(-c2cccs2)nc2cnc(Nc3ccccc3)nc2n1C[C@H]1CCCO1,inactive,
COc1cccc(/C=N/NC(=O)c2cc(-c3cccn3C)n[nH]2)c1,inactive,
Cc1cnc(CNc2ccnc(-c3ccccc3C(F)(F)F)n2)cn1,,8.33% [at 2.29 µM]
Cc1cc(C2C(C#N)=C(N)OC3=C2C(=O)CC(C)(C)C3)c(C)s1 (stereo not given),7.08 µM (active),
Cc1ccc(C(C(=O)NC2CCCCC2)N(CC2CCCO2)C(=O)CNC(=O)c2cccs2)cc1 (stereo not given),inactive,
COc1cccc([C@H](O)Cn2cc(-c3ccc(CON=C(C)C)cc3)nn2)c1,,-13.3% [at 11.4 µM]
Cc1ccc(C)c(NC(=O)c2ncn[nH]2)c1,inactive,
CNC(=O)[C@H]1O[C@H](n2cnc3c(NCc4cccc(I)c4)ncnc32)[C@@H](O)[C@@H]1O,inactive,
COCCNC(=O)COc1ccc(Oc2ccccc2)cc1,0.316 µM (active),
CN(C)S(=O)(=O)c1nc(Cl)c2[nH]cnc2n1,,1.52% [at 11.4 µM]
CNc1csc(C)c(C)c1=O,inactive,
Cc1cccc[n+]1CC(=O)Nc1ccc([N+](=O)[O-])cc1Cl,inactive,
Cn1c(COc2nnc(-c3ccc(Cl)cc3)c3ccccc23)nc2ccccc21,3.98 µM (active),

SMILES,AC50,"activity, negative = inhibition"
NS(=O)(=O)c1cc2c(cc1Cl)N[C@@H](C(Cl)Cl)NS2(=O)=O,inactive,
CCCC1(C(=O)OC)C=C2C(=C(c3ccccc3)C(=O)C2C)CN1 (stereo not given),5.01 µM (active),
CC(CC(=O)O)(CC(=O)O)c1ccccc1,,13.9% [at 11.4 µM]
c1ccc(CCc2cccnc2)nc1,,-6.59% [at 11.4 µM]
COC(=O)c1c(C)nc2ccccc2c1C(=O)O,inactive,
O=C(CSc1nnc(CNc2ccc(F)cc2)o1)N1c2ccccc2Sc2ccccc21,4.47 µM (active),
COCCCNC(=O)/C=C/c1ccc(Cl)cc1,inactive,
Cc1nnc(-c2cccc(Br)c2)c2cn(-c3ccccc3Cl)nc12,2.82 µM (active),
O=C1C2CCCN2c2ccc(S(=O)(=O)N3CCOCC3)cc2N1Cc1cccc(C(F)(F)F)c1 (stereo not given),5.01 µM (active),
COCCn1c(=O)c(-c2ccc(Cl)cc2)nc2cnc(Oc3ccccc3)nc21,7.94 µM (active),
O=C(c1cnccn1)N1CCC2(CC1)CN(C(c1ccccc1)c1ccccc1)C2,inactive,
c1ccc(SC(Sc2ccccc2)c2ccc3c(c2)OCO3)cc1,3.16 µM (active),
CN(C)CCCn1c2ccccc2c2cnccc21,,4.43% [at 11.4 µM]
Cc1cnc(CNc2ncncc2-c2ccccc2C(F)(F)F)cn1,,1.53% [at 2.29 µM]
COC(=O)/C=C\CCc1coc(/C=C\CNC(=O)OC)n1,,-17.2% [at 11.4 µM]
CCOC(=O)N1CCN(C(=O)c2ccc3nc(N4CCC(C)CC4)sc3c2)CC1,2.51 µM (active),
O=C(NCc1n[nH]c(=S)n1-c1cccc(Cl)c1)c1ccc(S(=O)(=O)N2CCCC2)cc1,17.8 µM (active),
COc1ccc(/C=N/n2c(-c3cccs3)n[nH]c2=S)cc1,2.24 µM (active),
COC(=O)c1ccc(NC(=O)Cn2nc(-c3ccncc3)nc2SCC(=O)Nc2nccs2)cc1,0.224 µM (active),
COC(=O)[C@H]1C[C@@H]1[C@H](NC(=O)c1cccnc1)c1ccccc1,inactive,
CC(C)=CCC/C(C)=C/CO/N=C1/C[C@@H](O)[C@@H](O)[C@@H]2[C@@H]3C(=O)N(C(C)(C)C)C(=O)[C@H]3CC[C@H]12,,23% [at 11.4 µM]
COc1cc(CNCc2ccccn2)ccc1OCc1ccc(Cl)cc1Cl,inactive,
Cc1ccc(S(=O)(=O)Oc2ccc(C3C4=C(CCCC4=O)OC4=C3C(=O)CCC4)cc2)cc1,3.98 µM (active),

SMILES,AC50,"activity, negative = inhibition"
COCCn1c(=O)c(-c2cn(C)c3ccccc23)nc2cnc(OCc3ccccc3)nc21,inactive,
CN(C)CCCN1c2ccccc2Sc2cnccc21,,5.82% [at 11.4 µM]
O=C1[C@H]2[C@H]3[C@H](O)[C@H](O)C/C(=N/OC[C@@H](O)COCc4ccco4)[C@@H]3CC[C@@H]2C(=O)N1C1CCCCC1,,-9.96% [at 11.4 µM]
CO[C@@H](NC(N)=O)C(=O)O,,25.8% [at 11.4 µM]
CN(C)CCN(Cc1cccs1)c1ccccn1,,-14.6% [at 25.6 µM]
O=C(Nc1ccccc1)N1CCSc2cc(Cl)ccc21,2.24 µM (active),
O=c1c(-c2ccc(F)cc2)nc2cncnc2n1C1CC1,inactive,
CC(C)[C@H](NC(=O)OC(C)(C)C)[C@@H](O)CC(=O)OC(C)(C)C,,20.6% [at 11.4 µM]
Cc1ccc(NS(=O)(=O)c2cc(C(=O)N3CCc4ccccc4C3)ccc2Cl)cc1,2.51 µM (active),
COc1ccc(COC(=O)N/N=C2/C[C@@H](O)[C@@H](O)[C@@H]3[C@@H]4C(=O)N(c5cccc(Oc6ccccc6)c5)C(=O)[C@H]4CC[C@H]23)cc1,,-15.2% [at 11.4 µM]
COC(=O)N1CCC2(CC1)CN(c1ccccn1)C2,inactive,
CCS(=O)(=O)N(C)[C@@H]1c2cc(C#N)ccc2OC(C)(C)[C@H]1O,inactive,
Cc1nc2cnc(N3CCN(C)CC3)nc2n(Cc2ccc(F)cc2)c1=O,inactive,
N#Cc1ccccc1-c1ccc2ncnc(NCCN3CCOCC3)c2c1,,2.09% [at 2.29 µM]
O=C(Nc1ccn(Cc2ccccc2F)n1)c1ccc(COc2cc(Cl)ccc2Cl)o1,0.447 µM (active),
CNC[C@@H](SC)c1ccc(O)c(O)c1,,0.961% [at 11.4 µM]
COc1cccc(Cn2c(=O)c(CCc3ccccc3)nc3cnc(N4CCN(C)CC4)nc32)c1,25.1 µM (active),
COc1ccc(C(=O)N/N=C2/SCC(=O)N2Cc2ccc3c(c2)OCO3)cc1OC,14.1 µM (active),
CC(=O)[C@@H]1[C@@H]2C(=O)N(C3CCCCC3)C(=O)[C@@H]2C2c3ccccc3C=CN21 (stereo not given in full),15.8 µM (active),
COc1nc(OCCNC(C)=O)nc(N(C)C)n1,inactive,
CC(=O)Nc1ccc(N2C(=O)CSC2c2c(F)cccc2Cl)cc1 (stereo not given),10 µM (active),
